High-throughput results from PubChem BioAssay.
D2 PAM-1: HTS Assay for Positive Allosteric Modulators of the Human D2 Dopamine Receptor: Primary Screen for Potentiators; D(2) dopamine receptor (Homo sapiens), P14416; HEK293 T-REx D2, calcium flux, EC20 dopamine potentiation; potentiation, % at 10 µM; 0.34% of 340,000 active; AID 485347, 2010;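 active = potentiation over 3 SD above the plate norm, cut at about 30% in these data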; also: 0% is about no effect
Target sequence (P14416 whole entry, looked up): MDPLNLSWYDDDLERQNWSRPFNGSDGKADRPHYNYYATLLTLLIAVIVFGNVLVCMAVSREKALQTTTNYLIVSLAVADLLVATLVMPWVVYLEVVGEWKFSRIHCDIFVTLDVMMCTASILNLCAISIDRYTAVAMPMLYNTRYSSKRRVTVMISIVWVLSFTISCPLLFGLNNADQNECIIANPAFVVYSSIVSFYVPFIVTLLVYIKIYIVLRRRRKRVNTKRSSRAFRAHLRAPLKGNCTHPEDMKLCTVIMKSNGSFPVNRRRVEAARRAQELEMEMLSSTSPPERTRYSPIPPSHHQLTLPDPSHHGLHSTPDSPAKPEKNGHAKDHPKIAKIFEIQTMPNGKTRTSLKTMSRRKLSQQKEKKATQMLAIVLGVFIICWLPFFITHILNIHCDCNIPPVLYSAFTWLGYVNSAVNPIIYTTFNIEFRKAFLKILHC
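Potentiation of an EC20 dopamine calcium response measured kinetically over 180 s, after a preceding 180 s compound-only read flagging agonists. Cells: inducible Hek293 Trex D2 line, 4000/well, cultured overnight at 30 C before dye loading.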
D2 ag-1: Beta-Arrestin HTS for Positive Allosteric Modulators of the Human D2 Dopamine Receptor: Agonists. D(2) dopamine receptor (Homo sapiens), P14416. DiscoveRx PathHunter D2 beta-arrestin, luminescence, 90 min; 100% = 57 uM dopamine signal. activation, % (test concentration not listed). 0.084% of 360,000 active. AID 624465, 2012; in the data active = activation above about 40%
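DiscoveRx PathHunter D2 beta-arrestin cells (2,100/well) attached overnight, then compound-stimulated 90 min at 37 C in HBSS/10 mM HEPES/0.1% Tween-20 buffer; beta-galactosidase complementation read by luminescence after 1 h at ambient temperature. Dopamine 57 uM final (EC100) as control.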
D2 antag: HTS Assay for Allosteric Antagonists of the Human D2 Dopamine Receptor: Primary Screen for Antagonists; inhibition, % at 10 µM; 2% of 340,000 active; HEK293 TREx D2 cells, calcium flux, dopamine EC80; AID 485344, 2010; D(2) dopamine receptor (Homo sapiens), P14416; in the data active = inhibition above about 30%; inactive = below that, where a call was filed; also: 0% is about no effect
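Antagonism is scored as inhibition of an EC80 dopamine-evoked calcium signal in a force-coupled, tetracycline-inducible HEK293 T-REx D2 line, with compound present 180 s before agonist.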
D2 PAM-2: Beta-Arrestin HTS for Positive Allosteric Modulators of the Human D2 Dopamine Receptor: Potentiators. D(2) dopamine receptor (Homo sapiens), P14416. 0.23% of 360,000 active. potentiation, % (no concentration beside the values). DiscoveRx D2 beta-arrestin cells, luminescence, 90 min; 100% = 57 uM dopamine signal. AID 624464, 2012; in the data active = potentiation above about 50%
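PathHunter beta-arrestin assay in DiscoveRx D2 cells. Compounds were added with an EC20 of dopamine (50 nM final) for 90 min at 37 deg C. Luminescence was read 1 h after detection reagent, with 57 uM dopamine as the EC100 control.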
D2 ag-2: HTS Assay for Allosteric Agonists of the Human D2 Dopamine Receptor: Primary Screen for Agonists | D(2) dopamine receptor (Homo sapiens), P14416 | HEK293 T-REx D2 cells, calcium flux agonist mode | activation, % at 2 µM | 0.53% of 340,000 active | AID 485358, 2010;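 active = activation over 3 SD above normal in the single-dose calcium agonist read, cut at about 30% in these data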; also: 0% is about no effect
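Tetracycline-induced HEK293 Trex cells with D2 receptor force-coupled to calcium signaling, plated overnight at 30 C and loaded with no-wash calcium dye. Calcium flux read kinetically for 180 s after compound addition; responses flag agonists.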
Active calls of the source: *; ? = inconclusive; / = not tested or not shown. Sampled rows, rich in hits. Any-hit rate of the full collection: about 2.4%.

SMILES	D2 PAM-1	D2 ag-1	D2 antag	D2 PAM-2	D2 ag-2
CCOc1ccc(NC(=O)c2ccc(-c3nc(COc4ccccc4)c(C)o3)cc2)cc1	5.8	/	/	/	/
COc1ccc(C(C)C)cc1S(=O)(=O)NCc1ccccn1	6.2	-4.2	-11.7	-0.3	0.1
CNc1ccc(Cl)cc1S(=O)(=O)c1ccccc1[N+](=O)[O-]	/	1.9	/	14.6	/
Cc1ccc(C)c(OCCC(=O)Nc2ccc3c(c2)OCO3)c1	-10.9	-0.5	5.2	-17.1	0.3
COc1ccc(CCN2C(=O)CN(C3CCC(C)CC3)C(=O)C2c2ccc(OC(C)C)c(OC)c2)cc1OC (configuration not stated)	-0.9	/	/	/	-0.4
Cc1ccccc1OCC(=O)N/N=C/c1cccc(Oc2ccc([N+](=O)[O-])cc2[N+](=O)[O-])c1	-4.2	12.0	-8.8	54.9*	-0.2
COc1ccc(/C=C/C(=O)O)cc1COc1cccc(C)c1	-19.3	2.0	40.3*	-8.8	0.1
Cc1ccc(-c2c[n+](CC(=O)Nc3c(C)cccc3C)c3n2CCC3)cc1	-13.0	-6.0	0.1	-18.7	0.7
COc1cc(N)c(Cl)cc1C(=O)OCC(=O)c1cccs1	-13.4	-3.8	32.7*	-4.2	0.8
CC(C)C(NS(=O)(=O)c1ccc2c(c1)oc(=O)n2C)C(=O)N1CCN(C2CCCCC2)CC1 (configuration not stated)	1.5	-1.1	30.6*	-3.2	1.3
CCn1c(C)cc(/C=C2/SC(=S)NC2=O)c1C	4.7	-0.4	3.9	-10.5	5.6
COc1ccc(OC)c(NC(=O)C2CCN(S(=O)(=O)c3c(C)noc3C)CC2)c1	-3.5	-2.4	20.7	-23.0	0.3
O=C(NCc1ccc(F)cc1)C1CCN(S(=O)(=O)c2cccc3nonc23)CC1	31.9*	-1.6	-7.5	-2.0	-0.1
Cc1ccc(S(=O)(=O)c2nc(/C=C/c3ccccc3)oc2N2CCC(C(N)=O)CC2)cc1	/	-3.6	/	-10.8	/
COC(=O)c1cc(Cl)ccc1NC(=O)Cn1c(C)cc(C)c(C#N)c1=O	22.6	/	/	/	2.0
CN(C)CCCn1c(SCC(=O)Nc2sc3c(c2C#N)CCCC3)nnc1-c1ccncc1	-3.7	-0.3	39.1*	-14.7	-0.2
C(=C\c1ccccc1)/CN1CCN(C(c2ccccc2)c2ccccc2)CC1	/	/	52.7*	/	/
COc1ccc(CCCNC(=O)C2Cc3c(-c4ccccc4)ccnc3O2)cc1 (configuration not stated)	/	9.5	/	5.8	/
Cc1cc(OCCN2CCN(S(=O)(=O)c3ccccc3F)CC2)ccc1C(C)C	65.9*	-2.5	-6.5	-21.3	1.2
O=[N+]([O-])c1ccc(NC2CCN(Cc3ccccc3)CC2)c([N+](=O)[O-])c1	-7.0	12.4	17.2	-4.2	-0.4
O=C(O)/C=C/c1ccc(-c2cccc(C(F)(F)F)c2)o1	42.8*	-4.5	-5.0	1.4	-0.5
CCC(C(=O)NCc1ccccc1Cl)n1c(=O)c2cccn2c2ccccc21 (configuration not stated)	3.8	/	/	/	0.7
CCn1c(=O)cc(OCC(=O)NCc2ccc(F)cc2Cl)c2ccccc21	-1.4	/	/	/	0.5
Cc1ccccc1OCCC(=O)N1CCN(S(=O)(=O)c2ccc(Br)cc2)CC1	4.1	-3.1	54.7*	-23.6	-0.7
COc1cc2c(cc1OC)C1Cc3ccc(OC)c(OC)c3CN1CC2 (configuration not stated)	-22.2	-3.6	79.7*	-47.2	5.0
SMILES	D2 PAM-1	D2 ag-1	D2 antag	D2 PAM-2	D2 ag-2
Cc1ccc(NC(=O)Cn2nc(C(F)(F)F)c3c2CCC3)cc1C	3.6	/	/	/	-1.0
CC(C)c1[nH]nc2c1C1(CCN(Cc3ccccc3)CC1)C(C#N)=C(N)O2	-20.0	11.5	39.6*	1.9	4.5
O=C1C(=NO)CCc2ccccc21	/	?	/	79.9*	/
COc1ccc(-c2noc(CCC(=O)Nc3cccnc3)n2)cc1	6.0	-0.5	-0.2	-2.8	-1.0
O=C(NC1CCCCC1)c1ccc(CS(=O)(=O)Cc2ccccc2F)o1	-0.6	-0.7	43.8*	-4.4	1.3
O=C(NC1CC1)c1cc2c(s1)-c1ccccc1OC2	-10.9	-0.7	34.1*	-11.3	-0.8
O=C(COC(=O)[C@H](Cc1ccccc1)NC(=O)c1cccs1)Nc1ccccc1C(F)(F)F	-7.6	-1.4	4.3	-4.8	-0.1
CC1CN(CCOc2ccc(F)cc2)CC(C)O1 (configuration not stated)	5.2	-2.3	-5.6	-4.2	-0.5
OCc1ccccc1OCCCN1CCC(Cc2ccccc2)CC1	-22.4	-1.8	40.5*	-14.6	2.4
CC1(C(=O)OCC(=O)NCc2ccc(Cl)cc2)CC1(Cl)Cl (configuration not stated)	/	-4.5	/	-3.8	/
CCOC(=O)C1=C(O)C(=O)N(c2ccc(S(N)(=O)=O)cc2)C1c1ccc(OC)cc1OC (configuration not stated)	41.6*	-1.4	-11.6	2.3	-0.2
c1ccc2oc(CCc3nc4ccccc4o3)nc2c1	13.5	-1.3	/	4.7	/
O=C(NCc1cc(Cl)cc(Cl)c1)c1csc([C@@H]2O[C@H](CO)[C@H](O)[C@H](O)[C@H]2O)n1	/	-5.9	/	-5.4	/
CN(C)CCNC(=O)c1ccc(CS(=O)(=O)c2c(Cl)cccc2Cl)o1	-0.5	-6.7	1.2	-3.5	1.1
CCc1ccc(/C=N/NC(=O)c2cc(-c3ccccc3OC)nc3ccccc23)s1	-10.1	-3.8	35.2*	-13.7	-0.3
CCCN1CCC(NC(=O)Cc2ccccc2C)CC1	-12.6	-3.9	1.3	-4.9	0.8
O=C(Nc1ccc(F)cc1)C(c1ccccc1)N1CCN(S(=O)(=O)c2ccc3ccccc3c2)CC1 (configuration not stated)	-2.5	0.6	36.9*	-10.1	1.1
CCOc1ccc(NC(=O)c2sccc2-n2cccc2)cc1	64.5*	-5.0	5.0	-9.0	-1.0
O=C(NN=C1CCCC1)c1ccn[nH]1	-0.9	-2.4	41.7*	7.6	0.2
